# From the supplement of paper PMC6555819
# Columns and labels:
# Experiment in all cases: PBM binding z-score (relative to random genomic background probes); higher = stronger binding; sequences stand for … in GC…GCGATTGACAGCGTAGAATGAAGG
# [1] = tested on: FXR:RXRa (NR concentration 270 nM, RXRa partner concentration 90 nM)
# How it was run: (§1)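 Custom Agilent 4×180K protein-binding microarrays carried double-stranded probes. Their 34-nt variable regions held direct-repeat seeds, single-nucleotide variants, half-site ablations and random human genomic background sequences. Arrays were incubated 1 h with ligand-free nuclear receptor dimers in PBS pH 7.4, 2% milk, 0.02% Triton X-100, 1 mM DTT, 0.2 mg/mL BSA and 0.4 mg/ml salmon testes DNA. Antibodies against each partner (one per run) detected binding, and scanned fluorescence was regression-normalized. Binding z-scores use random background probes as reference.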
# [2] = tested on: LXRa:RXRa (NR concentration 270 nM, RXRa partner concentration 90 nM)
# How it was run: as §1
# [3] = tested on: LXRa homodimer (NR concentration 270 nM)
# How it was run: as §1
# [4] = tested on: LXRb:RXRa (NR concentration 270 nM, RXRa partner concentration 90 nM)
# How it was run: as §1
# [5] = tested on: LXRb homodimer (NR concentration 270 nM)
# How it was run: as §1
# [6] = tested on: PPARa:RXRa (NR concentration 270 nM, RXRa partner concentration 90 nM)
# How it was run: as §1
# [7] = tested on: PPARg:RXRa (NR concentration 180 nM, RXRa partner concentration 90 nM)
# How it was run: as §1
# [8] = tested on: PPARg:RXRa 270nM:90nM, anti-RXR (NR concentration 270 nM, RXRa partner concentration 90 nM)
# How it was run: as §1
# [9] = tested on: PPARg:RXRa 30nM:10nM, anti-RXR (NR concentration 30 nM, RXRa partner concentration 10 nM)
# How it was run: as §1
# [10] = tested on: PPARg:RXRa 90nM:30nM, anti-RXR (NR concentration 90 nM, RXRa partner concentration 30 nM)
# How it was run: as §1
Sequence,PBM binding z-score [1],PBM binding z-score [2],PBM binding z-score [3],PBM binding z-score [4],PBM binding z-score [5],PBM binding z-score [6],PBM binding z-score [7],PBM binding z-score [8],PBM binding z-score [9],PBM binding z-score [10]
GCTATTAGTTGACAGGGCAACCGAATGATTCTCG,-0.301,-0.298,-0.0236,-0.0105,-0.293,0.0349,0.532,0.626,-0.199,0.442
AGAATGAGGTAATACGTAGATCAGGGAAGAAAGT,0.302,0.0343,-0.0872,0.215,-0.209,0.49,1.04,0.841,0.517,0.757
CGAACGAGGGCATGAGTTGATCGCAAATGCCGAT,0.394,0.374,-0.273,0.109,-0.729,1.45,1.22,1.32,0.129,0.937
TCTTGTAGATCAAGCAGGTTAAGAACGCCTGAGT,0.558,0.44,-0.0745,0.534,-0.492,0.851,-0.197,1.21,2.6,1.7
GCTAGTCGGTCAGTAAAAGGTCACACACCGGTCG,4.06,4.97,5.34,4.32,0.747,4.67,3.19,4.83,2.43,4.01
CGTCCAAGGTCGTAGGAGGTCAGTGAAGACAGAT,4.38,4.75,1.14,3.33,-0.833,4.12,1.79,2.5,0.257,1.32
GCTTGTAGCTCAAGGTTAAGAAAGACTAAGCTAA,-0.0638,0.559,-0.361,0.165,-0.751,0.893,-0.394,0.557,-0.472,0.243
CCCATTAGTTGACCATAAGGGCAACCGAAGCTCG,1.1,0.851,0.582,0.755,0.614,0.65,0.359,0.482,-0.068,0.346
AGAATGAGGTTAAGATCAGTGAAACAGAATACAT,2.32,3.08,0.0147,1.91,-0.196,3.6,2.38,2.25,1.23,1.78
GGAACGAGGGCAAAATTGATAGCATCTGTCGACG,0.343,0.168,-0.325,0.129,-0.58,1.03,1.22,1.52,0.191,0.732
CTAGAAAGGTCGTGCTCAGGTGAGTATACCAAAC,4.5,3.64,0.405,3.02,0.336,4.78,2.51,3.48,0.919,2.34
CCGACTGGGCCAGAAAGGTTACCATACCATCCGG,0.387,0.792,-0.182,0.895,-0.545,1.88,0.92,0.91,0.0101,0.541
AGAATGATGTTATACGTAGATCAGGGAAGAAAGT,-0.301,-0.398,-0.0367,-0.288,-0.0572,-0.192,0.88,-0.156,0.198,-0.0681
CCTAGTAGGTCAGGAGGTCACACACCGGATATGA,5.48,4.97,2.62,4.41,0.811,5.81,9.01,7.34,6.14,7.5
GGAACGAGGACAAGTTGATAGCAGAGTTTGATGG,0.526,-0.33,-0.0892,-0.534,-0.685,0.0298,0.641,-0.0478,-0.0459,-0.0367
TGAATGAGGTTAAAGAACAGGGAACGTGGCGTCG,2.39,1.98,-0.259,1.32,0.39,3.38,2.53,3.32,1.51,3.04
ATTTACGGGTCAACGAGGTTATAGCACGCGTATA,7.58,5.96,2.29,4.93,1.41,6.1,6.73,6.17,3.27,5.21
TGATATAGGTAAACAGGTGAAAGTCCGTAAGTTA,0.277,0.353,0.0822,0.388,0.0217,2.37,3.95,3.81,1.65,3.09
TCTAGCAGGCCCGAGGGTCACTCAAGAGGTACGG,0.726,0.983,-0.649,1.04,-1.35,1.96,0.501,1.33,1.57,1.42
CCGACTGAGGCAAAGGTTACCATACTCAGTACGA,0.7,1.19,-0.159,1.48,-0.611,3.69,6.77,6.76,4.81,6.88
CCTTACGGGTCACTCCAGGTTGTAGCATCGGAGT,4.5,6.32,0.477,3.72,0.0911,4.42,2.92,3.54,0.72,2.5
TCTGCTAGGTCAGTTGGTCAGTTAACGAGCTGCC,0.865,0.257,-0.414,0.323,0.405,1.37,0.334,1.33,0.985,1.08
TCATATAGGTAAACAGGTTAAAGTCCGTAAGTTA,0.775,1.24,0.749,1.34,0.393,2.69,2.85,3.9,4.25,3.91
CGTCCAAGGTCCGCAGGTCAGTGAAAGCGACGTG,-0.0411,-0.153,-0.475,-0.0275,-1.05,0.735,-0.507,0.0239,-0.651,-0.568
